# Source: PubChem (National Center for Advancing Translational Sciences (NCATS))
# HCV inh: qHTS Assay for Inhibitors of Hepatitis C Virus (HCV); AID 651820, 2012; hit rate 3.4% among 340,000; Huh7.5.1 HCVcc-Cre infection, luciferase reporter, 44 h; Potency, µM (top dose mostly 41.8 µM), for inactives: at the top dose activity change, negative = inhibition, hits mostly inhibitors; also: potency is read from the fitted curve at half-maximal effect; % is scaled to controls: 0 for no effect and ±100 for the full control effect
#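 Infectious HCV cell culture screen: compound-treated cells (1,000/well, pre-plated 4 h) are infected with HCVcc-Cre at roughly 0.5 moi and grown 44 h. Infection is quantified by luciferase signal after 15 min substrate incubation at room temperature.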
# Pf growth 96h: Primary qHTS for delayed death inhibitors of the malarial parasite plastid, 96 hour incubation. P. falciparum luciferase reporter growth, 96 h. Potency, µM (top dose mostly 28.7 µM), for the others: at the top dose activity change, negative = inhibition, usual class: inhibitors. hit rate 6.9% among 320,000; also: potency is read from the fitted curve at half-maximal effect; % is scaled to controls: 0 for no effect and ±100 for the full control effect
#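 Delayed-death screen, second-generation endpoint: infected erythrocytes, 2% hematocrit, 0.05% parasitemia final; 96 hours at 37 C, 5% CO2; luciferase detection reagent; luminescence decrease equals reduced growth.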
# Pf growth 48h: Primary qHTS for delayed death inhibitors of the malarial parasite plastid, 48 hour incubation; P. falciparum luciferase growth in erythrocytes, 48 h; Potency, µM (doses to about 28.7 µM), for inactives: at the highest dose activity change, negative = inhibition, hits mostly inhibitors; hit rate 5.9% among 310,000; also: potency is read from the fitted curve at half-maximal effect; % is scaled to controls: 0 for no effect and ±100 for the full control effect
#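 In quantitative HTS format, infected erythrocytes bearing luciferase-reporter parasites were treated for a single generation at 37 C. Luminescence after adding detection reagent served as the growth measure.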
# AMA1-RON2 inh: qHTS for Inhibitors of AMA1-RON; Towards Development of Antimalarial Drug Lead: Primary Screen. Plasmodium falciparum AMA1 (3D7) - RON2 peptide interaction. AlphaScreen AMA1-biotinylated RON2 peptide binding. Potency, µM (top dose mostly 58.2 µM), for inactives: top-dose activity change, negative = inhibition, most hits filed as inhibitors. hit rate 0.2% among 360,000. AID 720542, 2013;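 also: potency is read from the fitted curve at half-maximal effect; 0% = vehicle wells and -100% = peptide control; nearly all actives have a fitted effect of over 45% in size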
#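 AMA1 (3D7) with his tag at 25 nM final met compounds first, then biotinylated RON2 peptide at 25 nM; detection used donor plus acceptor beads, 10 µg/mL apiece, read by AlphaScreen after 30 min at room temperature.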
# CHX counter: Cycloheximide Counterscreen for Small Molecule Inhibitors of Shiga Toxin; cell reporter, cycloheximide protein synthesis inhibition counterscreen; max response, %; hit rate 12% among 300,000; AID 2314, 2010; in the data active = max response mostly above about 13%, no sharp cut-off; inactive = mostly below about 14%; also: read at 38.3 µM for the half of the compounds with a filed dose; 0% is about no effect
# Shiga inhibitor: A qHTS for Small Molecule Inhibitors of Shiga Toxin; AID 2315, 2010; Vero cells, Shiga toxin protein synthesis inhibition reporter; hit rate 9.2% among 290,000; inhibition, % at 38.7 µM; in the data active = inhibition mostly above about 28%, no sharp cut-off; inactive = mostly below about 43%; also: 0% is about no effect
# The depositor's hits bear a star; ? = inconclusive; . = no result shown; [ ] = remark or other dose. In the library only some 21% were active in any assay of this set; here they are far more common. Unless noted, calls follow the shape of the dose curve; as a rule, active = well fitted curve in the direction sought with a large enough effect; inconclusive = small, poorly fitted or top-dose-only effect, or another doubt; inactive = no such curve, though single readings can be large; an effect the other way counts as inactive or inconclusive.
SMILES,HCV inh,Pf growth 96h,Pf growth 48h,AMA1-RON2 inh,CHX counter,Shiga inhibitor
O=C(NCc1csc(-c2cccs2)n1)c1ccsc1,-0.8%,45.5%,71.4%,-6.6%,22.3*,55.5*
O=C(COC(=O)c1ccc(Cl)cc1O)NC(=O)C1CCCCC1,-4.7%,36.0%,0.0%,11.2%,-1.1,-18.9
CCN1CCN(c2ccc(S(=O)(=O)N3CCCCC3)cc2NC(=O)c2ccc(OC(F)F)cc2)CC1,?,?,?,-13.3%,.,.
Cc1cc(-n2c(C)cc(C(=O)CN3C(=O)NC4(CCCC4)C3=O)c2C)no1,1.9%,7.0%,?,0.3%,26.8*,22.9
COc1ccc(C(=O)Cn2nnc(-c3ccccc3F)n2)cc1,?,45.8%,32.6%,4.8%,12.0*,3.2
Cc1ccc(OCC(=O)NN2C(=O)c3ccccc3C2=O)cc1,16.7%,21.8%,5.4%,43.2%,-5.2,-2.3
CCOc1ccc(NC(=O)C(C)C(Cc2ccc(C)cc2)C(=O)O)cc1 (configuration not stated),7.3%,?,.,-6.8%,-2.6,-0.5
Cc1ccccc1N1C(=O)NC(=O)/C(=C\c2cnn(-c3ccccc3)c2)C1=O,18.3%,8.3%,2.4%,11.2%,24.0*,56.5*
COc1ccc(S(=O)(=O)N2CCc3cc4c(cc3C2C)OCCCO4)cc1 (configuration not stated),?,?,?,0.0%,-4.8,-1.4
CN(c1cccc(NC(=O)CN(c2ccc(C34CC5CC(CC(C5)C3)C4)cc2)S(C)(=O)=O)c1)S(C)(=O)=O,?,16.5µM*,?,-11.6%,-0.6,1.8
CO[C@@H]1[C@@H]2OP(=O)(O)OC[C@H]2O[C@H]1n1c(Sc2ccc(Cl)cc2)nc2c(N)ncnc21,.,.,.,.,1.1,-18.7
CCOC(=O)/C(C#N)=C/c1cc(C)n(-c2ccc(C)cc2)c1C,8.91µM*,-9.5%,.,-13.7%,18.5*,31.4
Nn1cnc2scc(-c3cccs3)c2c1=O,0.3%,16.4%,7.3%,3.6%,-1.3,-9.9
CCOC(=O)c1cnc2ccc(OC)cc2c1Nc1ccc(N2CCN(C)CC2)cc1,?,0.928µM*,1.65µM*,-29.4%,-0.8,2.7
Cc1ccc(-c2csc(=Nc3cccnc3)n2CCCN2CCCC2=O)cc1C,?,11.7µM*,?,-0.5%[2.32 µM],-3.3,-11.9
CC(C)n1nc(C(=O)Nc2cccc(S(=O)(=O)N3CCOCC3)c2)c2ccccc2c1=O,?,10.4µM*,?,-1.6%,.,.
O=C(Nc1cccc(Cl)c1)Nc1cnccn1,-7.2%,26.4%,?,-10.0%,-2.9,16.3
O=C(Cn1nnc(-c2ccccc2Cl)n1)N1CCCCC1,8.8%,?,107.1%,3.1%,27.4*,110.1*
COc1cc(OC)nc(Nc2nc(C(N)Cc3ccc(Cl)cc3)cs2)n1 (configuration not stated),.,.,.,46.8%,.,.
O=C(NC1CCCCC1)c1cc(-c2ccccc2Cl)on1,-7.1%,14.9%,86.9%,-7.9%,44.6*,137.4*
Cc1nonc1NC(=O)CSc1nc2c(C)cccc2cc1C#N,?,10.4µM*,?,16.5%,40.9*,67.9*
CCSc1ncc(Cl)c(C(=O)Nc2nc3ccc(OC)cc3s2)n1,.,.,.,.,19.5,-11.5
CCS(=O)(=O)N1CCC(c2nc(-c3ccc(C(F)(F)F)cc3)no2)CC1,?,-13.5%,-14.6%,-3.4%,-0.4,-16.9
CCN(CC)C(=S)S,.,?,-18.2%,.,.,.
O=C(N/N=C/c1ccccn1)NC12CC3CC(CC(C3)C1)C2,12.2%,50.6%,0.1%,35.8%,39.2*,70.1*
SMILES,HCV inh,Pf growth 96h,Pf growth 48h,AMA1-RON2 inh,CHX counter,Shiga inhibitor
COc1ccc(-n2nc(C(=O)NCC(=O)Nc3cc(C)ccc3OC)c3ccccc3c2=O)c(OC)c1,10.9%,?,11.7µM*,9.8%,-2.3,3.4
O=C(CN1CCN(C(=O)c2c(F)cccc2F)CC1)Nc1ccccc1C(F)(F)F,13.5%,-7.8%,3.1%,4.7%,8.1,2.0
Cc1ccc(CSc2nnc(Nc3ccc(C)cc3)s2)cc1,-8.6%,-28.0%,.,23.3%,-1.3,-6.8
O=C(NCc1ccco1)c1sc2cc(F)ccc2c1Cl,-29.7%,14.7µM*,111.3%,-3.6%,38.6*,85.9*
COc1ccc(/C=C2\SC(=O)N(CCCC(=O)Nc3ccc(C(=O)O)cc3)C2=O)cc1OC,13.9%,-24.0%,5.1%,5.1%,-3.9,-19.9
C=CCc1c(NCCO)nc(C)[nH]c1=O,6.2%,?,44.9%,-0.8%,19.7*,31.9
CC(C)[C@@H](NC(=O)C1CCC(CNC(=O)[C@H](Cc2ccccc2)NC(=O)OC(C)(C)C)CC1)C(=O)O (some centres not stated),14.8%,7.3%,-9.3%,-1.9%,-4.7,15.1
O=C(Nc1nccs1)NC(C(F)(F)F)C(F)(F)F,6.0%,-9.4%,.,9.6%,-6.0,-11.2
CC(C)c1oc(=O)cc2c1[C@@H](O)[C@H]1OC(=O)[C@@]3(C)C[C@@H](O)[C@@H](O)[C@@]2(C)C13 (some centres not stated),?,1.04µM*,1.47µM*,0.8%,-6.5,-21.6
Cc1ccc(NC(=O)CCl)cc1S(=O)(=O)N1CCCCCC1,?,9.28µM*,-5.7%,11.2%,12.1,1.6
O=[N+]([O-])c1cc(S(=O)(=O)C(F)(F)F)ccc1Sc1nc2ccccc2s1,-18.6%,9.28µM*,?,?,-1.4,-2.5
CC(=NCCCO)c1c(O)[nH]c(=O)[nH]c1=O,7.2%,42.0%,53.1%,-19.4%,4.8,-12.4
C/C(=N\NC(=O)c1ccco1)c1ccc(NC(=O)C(F)(F)F)cc1,12.1%,30.4%,48.1%,9.2%,56.8*,60.6*
Cc1nc(-c2cc(-c3nc(-c4cc(C(F)(F)F)cc(C(F)(F)F)c4)no3)no2)cs1,9.6%,31.3%,23.5%,-2.4%,-2.0,6.7
Cc1noc(C(=O)Nc2ccc(F)c(Cl)c2)c1Cl,0.1%,233.0%,65.4%,-4.7%,29.0*,29.7*
CN(c1ccccc1)S(=O)(=O)c1ccc(C(=O)NCc2ccccc2F)cc1,?,?,?,5.3%,.,.
Cc1[nH]nc(SCC(=O)N(C)c2ccccc2)c1[N+](=O)[O-],13.4%,-11.4%,-12.9%,9.1%,8.2,43.7
Cc1nc(/N=C\N(C)C)sc1C(=O)Nc1ccccc1,8.8%,9.2%,73.9%,2.4%,31.2,50.7*
CCOc1ccc(C(=O)NCC(=O)NCC(c2ccco2)N2CCCCC2)cc1 (configuration not stated),0.9%,49.0%,19.0%,5.3%[11.6 µM],.,.
Cc1nc2ncnn2c(C)c1CCC(=O)NCCC1=CCCCC1,37.4%,?,?,-3.6%,1.9,0.7
